{"source": "ChEMBL document CHEMBL4513216", "about": "“Probing the Open Global Health Chemical Diversity Library for Multistage-Active Starting Points for Next-Generation Antimalarials” (ACS Infect Dis, 2020)", "note": "The whole screen tested about 65,000 compounds, of which about 2,100 (3.2%) showed an effect of 50% or more. The median lay at about -52%. This excerpt belongs to a sample that is enriched for strong results.", "data": [{"tested_on": "Plasmodium falciparum", "test": "Screen against P. falciparum Asexual Blood Stage (ABS), at 5uM", "type": "functional, Dd2", "conditions": "tested at 5 uM", "units": {"INHIBITION": "%"}, "values": [{"smiles": "CN(CC(=O)NCc1cccnc1N1CCCCC1)C(=O)c1cccs1", "INHIBITION": -48.6}, {"smiles": "CN(C)CC(=O)N1CCCC1c1cncc(Oc2ccc(F)cc2)n1", "note": "(stereo unspecified)", "INHIBITION": 61.2}, {"smiles": "NC(=O)Cn1cc(NC(=O)N2CCN(c3ccccc3)CC2)cn1", "INHIBITION": 63.7}, {"smiles": "CCN(CC)Cc1cn2c(n1)CN(C1CCOC1)CC2", "note": "(stereo unspecified)", "INHIBITION": -107}, {"smiles": "Cc1ccc(C(=O)NCc2ccnc(C3CCCOC3)n2)s1", "note": "(stereo unspecified)", "INHIBITION": 53.3}, {"smiles": "CCOc1cc(CN(C)CCC(=O)OC)ccc1OC(F)F", "INHIBITION": -133}, {"smiles": "COc1cc2c(cc1CNCc1cccnc1-n1cccn1)OC(C)C2", "note": "(stereo unspecified)", "INHIBITION": 20.8}, {"smiles": "CS(=O)(=O)N1CC[C@H]2O[C@H](C(=O)NCCc3ccccn3)CC[C@H]21", "INHIBITION": -48.2}, {"smiles": "COc1ccc(-c2ccccc2CN)c(OC)c1", "INHIBITION": 60.2}, {"smiles": "CC(=O)N1CCC(n2ccc(-c3cnc(NCC(C)C)nc3)n2)CC1", "INHIBITION": -32.2}, {"smiles": "CC(CNC1CCN(Cc2ccncc2)CC1)c1ccc(F)cc1F", "note": "(stereo unspecified)", "INHIBITION": 70}, {"smiles": "Cn1nc(CN2CCCN(C3CCCC3)CC2)c2c(Cl)cccc21", "INHIBITION": 68.9}, {"smiles": "N#Cc1ccc(N2CCCC3(CCN(c4cccnc4)CC3)C2)cc1", "INHIBITION": -71.3}, {"smiles": "CN1CCc2nc(C3CCN(C(=O)CCC4CCCC4)CC3)ncc2C1", "INHIBITION": -37.6}, {"smiles": "Cn1cccc1CN1CCC2(CC1)CN(c1ncccn1)CCO2", "INHIBITION": -28.5}, {"smiles": "Cc1cccc(C)c1NC(=O)c1cccc(CN2CCCC2C)c1", "note": "(stereo unspecified)", "INHIBITION": 49.8}, {"smiles": "CN1CCN(C(=O)[C@H]2C[C@@H]3CCN(c4ncc(F)cn4)C[C@@H]3O2)CC1", "INHIBITION": -116}, {"smiles": "OC(CNC1CCOCC1)c1cccc(OCc2ccccc2)c1", "note": "(stereo unspecified)", "INHIBITION": 53.2}, {"smiles": "O[C@H]1[C@H](n2cc(CN3CCCC3)nn2)c2ccccc2C12CCNCC2", "INHIBITION": 63.2}, {"smiles": "O=C(CCc1ccc(-n2cnnn2)cc1)Nc1ccncc1", "INHIBITION": -12.1}, {"smiles": "OCCN1CCOC2(CCCN(c3cccc(F)c3)C2)C1", "note": "(stereo unspecified)", "INHIBITION": -22.5}, {"smiles": "O=C(CCCOc1cccc(F)c1)N1CCCC(n2cccn2)C1", "note": "(stereo unspecified)", "INHIBITION": -31.5}, {"smiles": "COc1ccc(C2CCCCCN2CCCNS(C)(=O)=O)cc1", "note": "(stereo unspecified)", "INHIBITION": 59.3}, {"smiles": "Fc1cccc(N2C[C@H]3CCN(c4cccnc4)C[C@H]3C2)c1", "INHIBITION": 13.9}, {"smiles": "CCn1cc(CN2CCN(Cc3cc(C)cc(C)c3)C(=O)C2)cc1C#N", "INHIBITION": 68.4}, {"smiles": "CC(=O)N1CCO[C@@H]2CN(S(=O)(=O)c3ccc(F)cc3)CC[C@@H]2C1", "INHIBITION": -83.8}, {"smiles": "COCCN1CCCC1c1nccnc1Nc1nccs1", "note": "(stereo unspecified)", "INHIBITION": 1.36}, {"smiles": "Cc1cccc(OCCNC(=O)CN2CCCC2c2noc(C)n2)c1", "note": "(stereo unspecified)", "INHIBITION": 31.6}, {"smiles": "COc1ccc(C)cc1CN(Cc1nc(C)c(C)o1)C1CCN(C)C1", "note": "(stereo unspecified)", "INHIBITION": 56.2}, {"smiles": "COC[C@]1(O)CCN(C2CCN(c3ccc(Cl)cc3)CC2)CC1(C)C", "INHIBITION": 34.4}, {"smiles": "Cc1cccc(C2CCCN2Cc2nc(N)nc(N(C)C)n2)c1C", "note": "(stereo unspecified)", "INHIBITION": -12.4}, {"smiles": "CCc1nnc(NC(=O)c2ccc(C3CCCN3CC(C)C)s2)s1", "note": "(stereo unspecified)", "INHIBITION": -54.1}, {"smiles": "Cc1nc(C2CCCN2C(=O)COc2ccccc2)ncc1C(N)=O", "note": "(stereo unspecified)", "INHIBITION": -61}, {"smiles": "O[C@@H]1CN(c2noc(C3CC3)n2)CC[C@H]1c1ccc2ccccc2c1", "INHIBITION": -24.7}, {"smiles": "COc1ccc(C2CCCN2C(=O)NCCCn2cccn2)cc1", "note": "(stereo unspecified)", "INHIBITION": -90.4}, {"smiles": "OC1(CN2CCN(c3cccc(C(F)(F)F)c3)CC2)CNCCOC1", "note": "(stereo unspecified)", "INHIBITION": 57}, {"smiles": "NC(=O)C1(c2cnccn2)CCCN1Cc1ccncc1", "note": "(stereo unspecified)", "INHIBITION": -58.5}, {"smiles": "O=C(Nc1ccccn1)NC1CCN(c2ccccc2OC(F)F)C1", "note": "(stereo unspecified)", "INHIBITION": 8.94}, {"smiles": "CN1CCN(Cc2cccnc2)C2(CCN(c3ncccn3)C2)C1=O", "note": "(stereo unspecified)", "INHIBITION": -162}, {"smiles": "O=C([C@H]1C[C@H]2OCC[C@H]2N(CC2CCOCC2)C1)N1CCCCO1", "INHIBITION": -23.2}, {"smiles": "CC(=O)N1CCC(NCc2cccnc2N(C)Cc2ccccc2)CC1", "INHIBITION": -57.8}, {"smiles": "COc1cccc(CNCCc2cc(F)cc3c2OCOC3)c1", "INHIBITION": 19.8}, {"smiles": "c1cn(-c2ccc(N3CCC(NC4CC4)CC3)cc2)cn1", "INHIBITION": 18.4}, {"smiles": "CC(C)NC(=O)N1CC[C@@H](N(C)C)[C@@H]1Cc1ccccc1", "INHIBITION": 16.7}, {"smiles": "Nc1cc(-c2c[nH]nc2C2CCCCN2C(=O)C2CCCC2)ccn1", "note": "(stereo unspecified)", "INHIBITION": -12.7}, {"smiles": "N#Cc1c(Cl)nsc1NCCCN1C(=O)COc2ccccc21", "INHIBITION": 58.1}, {"smiles": "CCCc1cc(CNC2CCN(c3cc(C)nc(N)n3)CC2)on1", "INHIBITION": -44.2}, {"smiles": "CN1CC2(CCN(Cc3ccoc3)CC2)COc2ccccc2S1(=O)=O", "INHIBITION": 61.9}, {"smiles": "COc1cc(C(=O)NS(=O)(=O)c2cncc(Br)c2)ccc1C", "INHIBITION": -28.1}, {"smiles": "c1cnc(-c2noc(C3CN(Cc4ccc5c(c4)CCO5)C3)n2)cn1", "INHIBITION": 4.79}, {"smiles": "O=C(N1CCCC1)N1CCC[C@]2(C[C@@H](OCc3ccncc3)CO2)C1", "INHIBITION": -71.6}, {"smiles": "Cc1cnn(CCNCC(O)COc2ccc(C#N)cc2)c1", "note": "(stereo unspecified)", "INHIBITION": -106}, {"smiles": "O=C(NC1CC1)[C@@]12CCO[C@@H]1CCN(Cc1ccc3c(c1)OCO3)C2", "INHIBITION": -28.1}, {"smiles": "Cc1cc(N2CCN(C(=O)c3cc(Cl)c[nH]3)CC2)nc(C(C)C)n1", "INHIBITION": 13}, {"smiles": "Cc1ccccc1N1CCCN(C(=O)CC2CN(C(C)C)CCO2)CC1", "note": "(stereo unspecified)", "INHIBITION": 11.3}, {"smiles": "Cc1cc(-c2cnc(N3CCC(C(N)=O)CC3)nc2C(C)C)on1", "INHIBITION": -7.12}, {"smiles": "Cc1nn(C)c(Cl)c1CNCc1cccnc1N1CCOCC1", "INHIBITION": -69.2}, {"smiles": "Brc1csc(-c2noc(C3COCCO3)n2)c1", "note": "(stereo unspecified)", "INHIBITION": -301}, {"smiles": "CCc1c(C)sc2ncnc(N3CC[C@@H](N4CCOCC4)[C@H](O)C3)c12", "INHIBITION": -2.01}, {"smiles": "Cc1nc(Oc2ccccc2Cl)sc1C(=O)O", "INHIBITION": -103}, {"smiles": "CCOCCCNC(=O)c1ccccc1S(C)(=O)=O", "INHIBITION": -120}, {"smiles": "Cc1nc2ccccc2nc1CN1CCCC1Cn1cccn1", "note": "(stereo unspecified)", "INHIBITION": 69.3}, {"smiles": "OCCCNc1nc(O)c2c(n1)-c1ccccc1CC21CCCCC1", "INHIBITION": 4.32}, {"smiles": "N#CCCN(C(=O)CN1CCCC1c1ccccc1Cl)c1ccccc1", "note": "(stereo unspecified)", "INHIBITION": 40.4}, {"smiles": "O=C(c1ccoc1)N1CCOC2(COCCN(CC3CC3)C2)C1", "note": "(stereo unspecified)", "INHIBITION": -17.6}, {"smiles": "O=C(NCC1CC1)C1CCC2(CCN(C(=O)c3cnccn3)CC2)O1", "note": "(stereo unspecified)", "INHIBITION": -40.1}, {"smiles": "CC(=O)N1CCN(CCNc2ncc(Br)cc2C)CC1", "INHIBITION": -22.7}, {"smiles": "Cc1cccc(N2CC[C@H]3CO[C@H](CN(C)Cc4ccco4)[C@H]3C2)n1", "INHIBITION": 50.7}, {"smiles": "CN(C)C(=O)CN1CCc2ncnc(NC3CCC3)c2CC1", "INHIBITION": -76.8}, {"smiles": "O=C(NCC1CCN(Cc2cc3ccccc3[nH]2)C1)C1CCCCC1", "note": "(stereo unspecified)", "INHIBITION": 8.98}, {"smiles": "CC(C)NC(=O)N1CCc2onc(C(=O)NCCN(C)C)c2C1", "INHIBITION": -13.1}]}]}
